Assay outcomes (PubChem)
The entries come from a sample that favours hits as a whole.
PD-1 reverse act: activators reversing PD-1 mediated T-cell inhibition | primary human CD4 T cells, PD-L1 beads, CellTiter-Glo 96 h | activation, % (test concentration not listed) | 29,000 tested, under 10 active | AID 2316; call rule not given here
NOMO-1 viab: STK33 inhibitor candidate reducing NOMO-1 cell viability. 7.5% of 37,000 active. NOMO-1 AML viability, CellTiter-Glo luminescence, 72 h. inhibition, % (no concentration beside the values); in the data active means inhibition above about 80%; inconclusive means no clear call, values can overlap the other calls
STK33 inh: inhibitors of human STK33 kinase | AID 2322 | ADP-Glo luminescence, MBP substrate | Q9BYT3 | inhibition, % at 12.5 µM | 0.44% of 27,000 active; in the data active means inhibition above about 20%; inconclusive means no clear call, values can overlap the other calls
Target sequence (Q9BYT3 whole entry, looked up): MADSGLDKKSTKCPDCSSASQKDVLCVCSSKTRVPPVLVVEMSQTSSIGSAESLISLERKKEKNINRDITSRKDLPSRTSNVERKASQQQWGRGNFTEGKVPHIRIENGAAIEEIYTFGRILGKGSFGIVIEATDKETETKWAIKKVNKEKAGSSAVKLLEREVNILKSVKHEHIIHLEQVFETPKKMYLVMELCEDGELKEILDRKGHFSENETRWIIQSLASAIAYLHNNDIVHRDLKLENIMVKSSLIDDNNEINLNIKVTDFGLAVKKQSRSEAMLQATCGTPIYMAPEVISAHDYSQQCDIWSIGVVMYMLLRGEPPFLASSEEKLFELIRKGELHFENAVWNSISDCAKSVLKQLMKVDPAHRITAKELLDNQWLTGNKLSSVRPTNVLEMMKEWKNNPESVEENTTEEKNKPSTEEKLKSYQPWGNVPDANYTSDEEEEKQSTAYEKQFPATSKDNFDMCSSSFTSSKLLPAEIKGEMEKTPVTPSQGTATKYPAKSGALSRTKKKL
Each line names hits and unclear results; the compound was inactive in the other large screens.

C[C@H](CO)N1C[C@H](C)[C@H](CN(C)Cc2ccc(C(F)(F)F)cc2)Oc2c(NC(=O)Nc3ccc(F)cc3)cccc2C1=O	none (no result: STK33 inh)
Cc1ccc(S(=O)(=O)c2c(C)nn(C(C)(C)C)c2OC(=O)c2ccccc2Br)cc1	NOMO-1 viab 105
C[C@H](CO)N1C[C@H](C)[C@H](CN(C)Cc2ccc(Oc3ccccc3)cc2)Oc2c(NC(=O)Nc3ccc(F)cc3)cccc2C1=O	none (no result: STK33 inh)
Cc1cccc(NC(=O)c2ccccc2NC(=O)COc2cccc([N+](=O)[O-])c2)c1C	NOMO-1 viab 105
CC1=NN(C(=O)c2ccc(Cl)cc2)C(C)(C)C1	none (no result: STK33 inh)
Oc1c(C(Nc2cccnc2)c2ccc(C(F)(F)F)cc2)ccc2cccnc12 (stereo not given)	NOMO-1 viab 109 (no result: PD-1 reverse act)
COc1ccc(NC(=O)Nc2ccc3c(c2)C(=O)N([C@H](C)CO)C[C@@H](C)[C@H](CN(C)Cc2ccc(Cl)c(Cl)c2)O3)cc1	none
C[C@H](CO)N1C[C@H](C)[C@H](CN(C)Cc2ccc(-c3ccccc3)cc2)Oc2c(NC(=O)Nc3ccccc3)cccc2C1=O	none (no result: STK33 inh)
COc1ccc(C(=O)n2nc3c(c2-c2ccc(OC)cc2)COC(C)(C)C3)cc1	none (no result: STK33 inh)
CCN1C(=O)c2cccc3c(S(=O)(=O)Nc4ccccc4)ccc1c23	NOMO-1 viab 105 (no result: STK33 inh)
Cc1nc(SCC(=O)c2ccc3c(c2)OCCO3)c2c3c(sc2n1)CCC3	none
C[C@@H]1CN([C@@H](C)CO)C(=O)c2cccc(NC(=O)Nc3ccccc3)c2O[C@@H]1CN(C)Cc1ccc(C(=O)O)cc1	none (no result: STK33 inh)
COc1ccc(S(=O)(=O)c2ccc(OC)cc2)cc1	none (no result: STK33 inh)
Clc1ccc(-c2cnc3n2CCC3)cc1Cl	NOMO-1 viab 112 (no result: STK33 inh)
CC(C)OC(=O)CSc1nc2c(c(-c3ccccc3)c1C#N)CCC2	none
CS(=O)(=O)N(CC(=O)Nc1ccccc1-c1ccccc1)c1ccc(Br)cc1	none (no result: PD-1 reverse act)
CC(=O)C(C#N)C(=O)Nc1cc(Br)ccc1Br (stereo not given)	STK33 inh 22 (no result: PD-1 reverse act)
O=C(Nc1ccc(Cl)c(C(F)(F)F)c1)C(=S)NCc1ccco1	none (no result: STK33 inh)
COC(=O)c1cc(C)nc(Sc2ccccc2NC(=O)Nc2ccc(Cl)cc2)n1	NOMO-1 viab 109
COc1ccc(C2(CNC(=O)C3COc4ccccc4O3)CCCC2)cc1OC (stereo not given)	none (no result: PD-1 reverse act)
CCOC(=O)c1cc(NC(=O)CSc2nnc(C)s2)ccc1Cl	none
CC(C)CC1NC(=O)C(CC(C)C)N(O[C@@H]2O[C@H](COC(=O)CCC(=O)O)[C@@H](O)[C@H](O)[C@H]2O)C1=O (stereo not given in full)	NOMO-1 viab 119
COC(=O)c1cc(O)c(C(=O)c2c(O)cccc2C(=O)O)c(O)c1	STK33 inh 94
O=c1cc(-c2ccccc2)oc2ccccc12	none
Cc1nn(Cc2cccc(C(=O)NCc3ccccn3)c2)c(C)c1Cl	none (no result: PD-1 reverse act)
COc1ccc(CN(C)C[C@@H]2Oc3ccc(NC(=O)Nc4ccc(C(F)(F)F)cc4)cc3C(=O)N([C@H](C)CO)C[C@@H]2C)cc1	NOMO-1 viab 114
N#CCS(=O)c1ccccc1 (stereo not given)	none (no result: STK33 inh)
Cc1c(C)c(C)c(S(=O)(=O)N2CC(C)CC(C)C2)c(C)c1C (stereo not given)	none (no result: STK33 inh)
C[C@@H]1CN([C@@H](C)CO)C(=O)c2cc(NC(=O)Nc3ccccc3)ccc2O[C@H]1CN(C)Cc1ccc(Cl)c(Cl)c1	NOMO-1 viab 124 (no result: STK33 inh)
COC(Cc1nc2ccccc2s1)C(=O)O (stereo not given)	NOMO-1 viab inconclusive
O=[N+]([O-])c1ccccc1C(c1c[nH]c2ccccc12)c1c[nH]c2ccccc12	STK33 inh inconclusive
COC(=O)c1ccc(NC(=O)CCn2nc(-c3ccccc3)c3ccccc3c2=O)cc1	none (no result: PD-1 reverse act)
COc1ccc(CN(C)C[C@@H]2Oc3c(NC(=O)Nc4ccccc4)cccc3C(=O)N([C@@H](C)CO)C[C@H]2C)cc1	NOMO-1 viab 100.2 (no result: PD-1 reverse act, STK33 inh)
COC(=O)COc1ccc(NC(=O)c2ccc(OC)c([N+](=O)[O-])c2)cc1	NOMO-1 viab 120.9
O=C(CC1(O)C(=O)N(Cc2ccc(Cl)cc2)c2ccc(Cl)cc21)c1ccccn1 (stereo not given)	NOMO-1 viab 115 (no result: PD-1 reverse act)
C[C@H](CO)N1C[C@H](C)[C@@H](CN(C)Cc2ccc(C(=O)O)cc2)Oc2c(NC(=O)c3nc4ccccc4s3)cccc2C1=O	none (no result: STK33 inh)
Cc1ccc(S(=O)(=O)N(C)C[C@@H]2Oc3c(NC(=O)Nc4ccc(F)cc4)cccc3C(=O)N([C@@H](C)CO)C[C@@H]2C)cc1	none (no result: STK33 inh)
C[C@H]1CN([C@@H](C)CO)C(=O)Cc2cc(NC(=O)CCC(F)(F)F)ccc2O[C@H]1CN(C)Cc1ccc(Cl)c(Cl)c1	none (no result: PD-1 reverse act)
O=C1NC(=O)C(=Cc2ccc(-c3ccccc3)o2)C(=O)N1	NOMO-1 viab 126 (no result: STK33 inh)
CCn1c(SCC(=O)Nc2cc(C(F)(F)F)ccc2Cl)nnc1-c1cccnc1	none
Cc1ccc(OCC(=O)Nc2ccc3oc(-c4cccnc4)nc3c2)c(C)c1	none
c1ccc(COc2ccc(Oc3nc(N4CCOCC4)nc(N4CCOCC4)n3)nn2)cc1	none
Cc1nc(-c2c(C(F)(F)F)oc3cc(O)ccc3c2=O)cs1	none (no result: STK33 inh)
COC(=O)C[C@H]1C(C)(C)C(=O)[C@@H]2C[C@@]3(O)C4=CC(=O)O[C@@H](c5ccoc5)[C@]4(C)CCC3[C@@]1(C)C2=O (stereo not given in full)	NOMO-1 viab 104 (no result: PD-1 reverse act)
COc1ccc(S(=O)(=O)N(C)C[C@@H]2Oc3ccc(NC(=O)Nc4ccc(C(F)(F)F)cc4)cc3C(=O)N([C@@H](C)CO)C[C@H]2C)cc1	none (no result: STK33 inh)
Cc1ccc([N+](=O)[O-])cc1N(CC(=O)Nc1ccc(I)cc1)S(C)(=O)=O	NOMO-1 viab 121
COc1ccccc1/C=C(\C#N)c1ccc(C)cc1	none (no result: STK33 inh)
C[C@@H]1CN([C@@H](C)CO)C(=O)c2cc(NC(=O)Nc3ccc(F)cc3)ccc2O[C@H]1CN(C)Cc1ccc(Oc2ccccc2)cc1	none
CCn1c(SCC(=O)Nc2ccc(C)c(F)c2)nnc1-c1cccc(Cl)c1	none
C[C@@H]1CN([C@@H](C)CO)C(=O)Cc2cc(NC(=O)Nc3ccc(C(F)(F)F)cc3)ccc2O[C@@H]1CN(C)Cc1ccc(C(=O)O)cc1	none
C[C@@H]1CN([C@H](C)CO)C(=O)Cc2cc(NC(=O)Nc3ccccc3)ccc2O[C@H]1CN(C)Cc1ccc(-c2ccccc2)cc1	none (no result: STK33 inh)
CC1=CCC[C@@H]2[C@](CCc3ccoc3)(C(=O)O)[C@H](C)CC[C@@]12C	none
C=C(C)C(=O)O[C@H]1CC(=C)C2C[C@H](O)[C@](O)(CO)C2[C@H]2OC(=O)C(=C)[C@H]12 (stereo not given in full)	NOMO-1 viab 119
